This note sets out measurements from PubChem BioAssay AID651658 (Broad Institute, 2012).

Out of some 340,000 compounds screened, about 5,100 (1.5%) were called active.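 How the source made its calls: active means mean Tm shift, scaled 0 neutral to 100 positive control, at about 1.3% or above, every replicate too (limit read from the data); inconclusive means no clear call, values can overlap the other calls; inactive means the rest.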 What follows is part of a selection rich in actives, with near analogues and random picks from the rest.

Sequence of Fibroblast growth factor 22 (Homo sapiens) (Q9HCT0 whole entry, looked up): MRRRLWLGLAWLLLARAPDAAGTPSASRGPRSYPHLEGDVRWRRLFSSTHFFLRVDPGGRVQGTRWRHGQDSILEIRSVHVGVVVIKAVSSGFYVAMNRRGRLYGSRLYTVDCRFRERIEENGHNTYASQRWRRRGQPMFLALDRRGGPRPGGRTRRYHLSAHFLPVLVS

The test addresses Fibroblast growth factor 22 (Homo sapiens) (UniProt Q9HCT0). In words: binders of human FGF22 protein, primary screen, FGF22 synaptogenesis inhibitor project, biophysical, thermal shift, single point (AID 651658). The settings on record: recombinant FGF22 thermal shift, SYPRO orange fluorescence; at 9.99 µM; active compounds read high; percent of sucrose octasulfate shift, DMSO zero.
With `CNC[C@@H]1Oc2ccc(NC(=O)C3CCCCC3)cc2CC(=O)N([C@@H](C)CO)C[C@H]1C`, the activity (Tm shift, normalised) was 0.125% (inactive).

Consider `CO[C@@H]1CN(C)C(=O)c2ccc(NC(=O)Nc3ccccc3)cc2OC[C@@H](C)N(C(=O)CN(C)C)C[C@H]1C`, for which the activity (Tm shift, normalised) was -0.352% (inactive). The value for `O=C(c1ccncc1)N1CC2(C1)[C@@H](c1ccccc1)[C@H](CO)N2C(=O)c1ccncc1` was -0.088% (inactive); that for `O=C(CSc1ccccc1)Nc1ccc(C(=O)Nc2cccc(O)c2)cc1` was 42.3% (inactive); that for `O=C(CN1C(=O)S/C(=C\c2ccccc2Cl)C1=O)NC1C=CS(=O)(=O)C1` (stereo unspecified) was 43.2% (active). With `CCN1CCN(CC(=O)Nc2sc3c(c2C#N)CCC3)CC1`, the activity (Tm shift, normalised) was -0.078% (inactive). Under `COc1cc2nc(CN(C)Cc3ccc(F)cc3)[nH]c(=O)c2cc1OC` stands -0.106% (inactive); under `CC(C)(C)S(=O)N1Cc2cc(C(=O)O)nc(-c3cccc(-c4cc5ccccc5o4)c3)c2[C@@H]1CCO` (stereo partly specified), 0.231% (inactive); under `Cc1ccc(NS(=O)(=O)c2ccc(C(C)C)cc2)cc1S(=O)(=O)N1CCOCC1`, -0.175% (inactive).

In the case of `OC[C@H]1[C@H](c2ccc(-c3cccnc3)cc2)[C@H]2CN(Cc3ccccn3)CCCCN21`, the activity (Tm shift, normalised) was 1.51% (active). The value for `C[C@@H]1CCCCO[C@@H](CN(C)C(=O)NC2CCCCC2)[C@H](C)CN([C@H](C)CO)C(=O)c2cc(NS(=O)(=O)c3ccc(Cl)cc3)ccc2O1` was 0.906% (inactive).

With `COc1ccc2c3c([nH]c2c1)[C@H](CO)N(C(=O)C1CCOCC1)CC31CN(S(C)(=O)=O)C1`, the activity (Tm shift, normalised) was -0.085% (inactive). The value for `Cn1c2ccccc2c(=O)c2c(O)cccc21` was 43.7% (active). Under `COc1ccc(S(=O)(=O)Nc2ccc3c(c2)C(=O)N([C@H](C)CO)C[C@H](C)[C@@H](CN(C)Cc2ccccc2)OCCCC[C@@H](C)O3)cc1` stands -0.202% (inactive); under `COc1ccc(CNC(=O)C2CCN(S(=O)(=O)c3ccc(SC)cc3)CC2)cc1`, -0.235% (inactive); under `O=C(O)c1cccc(S(=O)(=O)Nc2ccc(O)cc2Sc2nc3ccccc3s2)c1`, 15.9% (active).

Take `Cc1nc2sc3c(c2c(=O)n1NC(=O)CCl)CCCC3`: the activity (Tm shift, normalised) is 0.109% (inactive). Under `COC(=O)C1=C(C(=O)OC)C(c2cc([N+](=O)[O-])ccc2O)c2sc(=O)[nH]c2S1` (stereo unspecified) stands 43.5% (active); under `CC(C)=CCc1c(O)c(CC=C(C)C)c2occ(-c3ccc(O)cc3)c(=O)c2c1O`, 0.178% (inactive); under `O=C(C[C@@H]1CC[C@@H]2[C@H](COC[C@@H](O)CN2Cc2ccccc2)O1)NCCc1ccccc1`, -0.247% (inactive). The value for `COc1ccccc1C(=O)c1ccccc1C(=O)c1ccccc1` was 43.7% (active).

Regarding `COc1ccc2c3c([nH]c2c1)[C@H](CO)N(Cc1ccccc1)CC31CCN(C(=O)c2ccccn2)CC1`, the activity (Tm shift, normalised) is -0.204% (inactive). Turning to `O=S(=O)(Nc1ccc2nc(N3CCOCC3)sc2c1)c1ccccc1`, the activity (Tm shift, normalised) is -0.216% (inactive). As for `COc1cccc(/C=N/Nc2ccc(S(=O)(=O)Nc3ccccc3C(=O)O)cc2[N+](=O)[O-])c1O`, the activity (Tm shift, normalised) was 0.209% (inactive). The value for `O=C(Nc1nnc(-c2ccccc2F)s1)c1ccccc1F` was 2.31% (active); that for `COc1ccc(NC(=O)Nc2cccc3c2O[C@H](CN(C)S(=O)(=O)c2cn(C)cn2)[C@H](C)CN([C@@H](C)CO)C3=O)cc1` was -0.085% (inactive).

Consider `N#Cc1c(NC(=O)C2CCCO2)sc2c1CCCCC2` (stereo unspecified), for which the activity (Tm shift, normalised) is 0.476% (inactive). Under `O=C(C[C@H]1CC[C@H](NC(=O)c2ccc(F)cc2)[C@@H](CO)O1)NCCc1ccncc1` stands -0.269% (inactive). The value for `C=CCc1ccccc1OCC(O)CN1CCN(CCO)CC1` (stereo unspecified) was -0.051% (inactive). `Cc1ccccc1OCC(O)CN1CCN(c2ccccn2)CC1` (stereo unspecified): the activity (Tm shift, normalised) was 44.2% (active). Under `Oc1ccc(-c2nnc(Nc3ccccc3)c3ccccc23)cc1` stands 0.298% (inactive). For the molecule `CCC(C)(C)NC(=O)C(c1ccc(OC)cc1)N(C(=O)CCC(=O)Nc1cc(C)on1)c1ccc(OC)cc1OC` (stereo unspecified), the activity (Tm shift, normalised) was 0.006% (inactive). Consider `COc1cccc(CNC(=O)c2n[nH]c3ccccc23)c1`, for which the activity (Tm shift, normalised) was 0.239% (inactive). Under `Brc1cc(/C=N/n2cnnc2)oc1Br` stands -0.235% (inactive); under `C[C@@H]1CN([C@@H](C)CO)C(=O)Cc2cc(NS(C)(=O)=O)ccc2O[C@H]1CN(C)S(=O)(=O)c1ccc(F)cc1`, 0.13% (inactive); under `COCC(=O)N1CC[C@H]2[C@H](CO)Nc3ccc(-c4ccc(C(=O)N(C)C)cc4)cc3[C@H]21`, -0.374% (inactive). The value for `COc1ccc(Cc2nnc(N/N=C/c3ccccc3O)[nH]c2=O)cc1OC` was 0.017% (inactive).

For `O=C(Cc1ccncc1)N[C@H]1CC[C@H](CCn2cc(-c3ccccc3F)nn2)O[C@@H]1CO`, the activity (Tm shift, normalised) is 0.035% (inactive).

Consider `Cc1nnc(Nc2ccccc2F)s1`, for which the activity (Tm shift, normalised) was 0.041% (inactive). The value for `CO[C@@H]1CN(C)C(=O)c2ccc(NS(C)(=O)=O)cc2OC[C@H](C)N(C(=O)C2CC2)C[C@H]1C` was -0.096% (inactive); that for `CC(=NNC(=O)c1ccc2nc[nH]c2c1)c1ccc(Br)cc1` was 0.573% (inactive).

On to `Cc1ccc(OCC(=O)Nc2ccc(N3CCN(C(=O)c4ccco4)CC3)cc2)c(C)c1`, for which the activity (Tm shift, normalised) was -0.015% (inactive). Under `Cc1ccc(NC(=O)O/N=C/c2cccc([N+](=O)[O-])c2)cc1` stands 1.7% (active); under `COc1ccc2c3c(n(C)c2c1)[C@@H](CO)N(C(=O)NC1CCCC1)CC31CCN(C(C)=O)CC1`, -0.236% (inactive). With `CNC[C@H]1Oc2ncc(-c3ccccc3F)cc2C(=O)N([C@H](C)CO)C[C@H]1C`, the activity (Tm shift, normalised) is -0.078% (inactive). Under `CO[C@H]1CN(C)C(=O)c2cc(NS(=O)(=O)c3ccccc3)ccc2OC[C@H](C)NC[C@@H]1C` stands -0.185% (inactive); under `CC1(Cc2cccc(C#N)c2)C(=O)Nc2ccc(-c3cccc(C(F)(F)F)c3)cc21` (stereo unspecified), 0.505% (inactive). The value for `Cc1ccc(NC(=O)CC(=O)Nc2ccc(C)cc2)cc1` was 43.3% (active); that for `CO[C@@H]1CC[C@H]2CCN(C)C(=O)[C@@H](C)CN(C)C(=O)c3cccc(C#N)c3OC[C@@H]1O2` was -0.102% (inactive); that for `CS(=O)(=O)N1CCN(C(=O)CSc2ccccc2)CC1` was -0.196% (inactive).

As for `CN1c2ccc(-c3ccccc3F)cc2[C@@H]2[C@@H](CCN2C(=O)CN2CCOCC2)[C@H]1CO`, the activity (Tm shift, normalised) was -0.099% (inactive). Under `CC(C)NC(=O)N(C)C[C@H]1OCCCC[C@H](C)Oc2ccc(NC(=O)CCC(F)(F)F)cc2C(=O)N([C@@H](C)CO)C[C@@H]1C` stands -0.59% (inactive); under `COc1ccc(S(=O)(=O)N[C@@H]2CC[C@@H](CC(=O)N3CCC(Cc4ccccc4)CC3)O[C@@H]2CO)cc1`, 0.502% (inactive). As for `Cc1ccn2c(-c3csc(Nc4ccc(C(=O)O)cc4)n3)c(C)nc2c1`, the activity (Tm shift, normalised) is -0.135% (inactive). Regarding `O=C(Cc1ccncc1)N[C@@H]1CC[C@H](CCn2cc(-c3ccccc3F)nn2)O[C@H]1CO`, the activity (Tm shift, normalised) is 0.128% (inactive).

With `Cc1ccc(-c2ccc3c(c2)O[C@H](CN(C)C(=O)Nc2ccc(C(F)(F)F)cc2)[C@@H](C)CN([C@H](C)CO)S3(=O)=O)cc1`, the activity (Tm shift, normalised) is 0.037% (inactive). Under `COc1cccc(CN2CCNC(=O)C2CC(=O)N(C)CCc2ccccn2)c1` (stereo unspecified) stands 43% (active); under `Cc1cccc(C)c1NC(=O)CNC(=O)C1CCCC1`, -0.023% (inactive); under `O=C(NN1C(=O)C2C3C=CC(O3)C2C1=O)c1ccccc1` (stereo unspecified), 1.65% (active). Consider `CO[C@@H]1CN(C)C(=O)c2ccc(NC(=O)Nc3c(C)noc3C)cc2OC[C@H](C)N(CC2CC2)C[C@H]1C`, for which the activity (Tm shift, normalised) was 0.073% (inactive).

As for `Cc1cc(C(=O)O)ccc1[N+](=O)[O-]`, the activity (Tm shift, normalised) was 0.06% (inactive). In the case of `COc1ccc(CN(C)C[C@@H]2OCCCC[C@@H](C)Oc3ccc(NS(=O)(=O)c4ccc(F)cc4)cc3C(=O)N([C@@H](C)CO)C[C@H]2C)cc1`, the activity (Tm shift, normalised) was -0.218% (inactive). As for `C[C@@H]1CCCCO[C@H](CN(C)C(=O)NC2CCCCC2)[C@H](C)CN([C@H](C)CO)C(=O)c2cc(NC(=O)c3ccncc3)ccc2O1`, the activity (Tm shift, normalised) was 0.182% (inactive).

Take `Oc1ccc(-c2nncn2-c2ccccc2)cc1`: the activity (Tm shift, normalised) was 43.1% (active). Take `CN(C)C(=O)c1cccc(-c2ccccc2[C@@H]2[C@@H](CO)N(C(=O)C3CCCCC3)[C@H]2C#N)c1`: the activity (Tm shift, normalised) was 0.22% (inactive). The value for `C[C@H](CO)N1C[C@H](C)[C@H](CN(C)S(=O)(=O)c2cccs2)Oc2c(NC(=O)Nc3ccc4c(c3)OCO4)cccc2C1=O` was -0.125% (inactive). As to `COc1cccc(NC(=O)C[C@H]2CC[C@@H]3[C@@H](COc4ccc(NC(=O)C5CCOCC5)cc4C(=O)N3C)O2)c1`, the activity (Tm shift, normalised) is 0.326% (inactive). For the molecule `CC(C)NC(=O)N1[C@H](CO)[C@@H]2c3ccccc3N(C(=O)Nc3cccc(Cl)c3)C[C@@H]21`, the activity (Tm shift, normalised) was 0.043% (inactive). The value for `C[C@H]1CN([C@@H](C)CO)C(=O)c2c(c3ccccc3n2C)-c2ccccc2CO[C@@H]1CN(C)Cc1ccc2c(c1)OCCN2C` was -0.115% (inactive); that for `Cc1cccc(CN2CCN(C3CN(Cc4ccccc4)S(=O)(=O)C3)CC2)c1` (stereo unspecified) was -0.158% (inactive); that for `COc1ccc(-n2nc(C(=O)NCC(=O)N3CCN(c4ccccc4OC)CC3)c3ccccc3c2=O)c(OC)c1` was -0.112% (inactive). On to `O=C(Cc1ccncc1)NCC[C@H]1CC[C@H](NC(=O)Nc2cccc(F)c2)[C@H](CO)O1`, for which the activity (Tm shift, normalised) is -0.333% (inactive). For the molecule `O=C(NCC1CCCCC1)NCC1CCCCC1`, the activity (Tm shift, normalised) was 0.197% (inactive). The value for `O=[N+]([O-])c1ccc2oc(-c3cccc(O)c3)nc2c1` was 43.2% (active); that for `O=C(C[C@@H]1CC[C@@H]2[C@H](COC[C@H](O)CN2C(=O)C2CC2)O1)NCc1ccncc1` was 0.141% (inactive). For `CN(c1ccc2nc3ccccc3c(=O)n2n1)C1CCCCC1`, the activity (Tm shift, normalised) is 43.9% (active).

Regarding `C[C@]12CCC(=O)C=C1C=CC1C2CC[C@@]2(C)C1CC[C@@]21CCC(=O)O1` (stereo partly specified), the activity (Tm shift, normalised) was 43.7% (active).

For the molecule `CCc1nnc(NS(=O)(=O)c2ccc(NC(=O)c3cccc(OC(F)(F)C(F)F)c3)cc2)s1`, the activity (Tm shift, normalised) was 1.64% (active). The value for `O=S(=O)(N[C@@H]1CC[C@H](CCn2cc(-c3ccccc3F)nn2)O[C@H]1CO)c1ccc(F)cc1` was 0.086% (inactive); that for `CN1C[C@H](O)COC[C@H]2O[C@H](CC(=O)NC3CCC3)CC[C@@H]21` was 0.225% (inactive). For `C/C=C/c1cccc(-c2nc(C(=O)NCCN3CCCCC3)cc3c2[C@@H](CCO)N([S@](=O)C(C)(C)C)C3)c1`, the activity (Tm shift, normalised) is 0.178% (inactive).
